Source: PubChem
Hits are enriched below; roughly 19% of the tested compounds scored in any of these assays.
TDP1 cell noCPT = qHTS for Inhibitors of human tyrosyl-DNA phosphodiesterase 1 (TDP1): qHTS in cells in absence of CPT | DT40 Tdp1-/- hTDP1 cells, no CPT, ATP luminescence, 48 h | Potency, µM (doses to about 46.2 µM), for inactives: top-dose activity change, negative = growth inhibition, actives largely listed as inhibitors | actives 15% (n = 420,000); further: potency means the concentration at half of the fitted maximal effect; nearly all actives have a fitted effect of over 55% in size
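Camptothecin absent (DMSO only). Human TDP1-complemented DT40 knockout cells, 400 cells/well, 37 °C for minimum 48 hr; ATP measured via CellTiter-Glo, 30 min dark incubation, luminescence.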
TDP1 cell CPT = growth inhibition of DT40 Tdp1-/-;hTDP1 cells with camptothecin (screen for TDP1 inhibitors). chicken DT40 Tdp1-/-;hTDP1 cells + 20 nM CPT, ATP luminescence, 48 h. Potency, µM (top dose mostly 46.2 µM), for inactives: at the top dose activity change, negative = growth inhibition, most hits filed as inhibitors. actives 12% (n = 420,000); further: potency means the concentration at half of the fitted maximal effect; nearly all actives have a fitted effect of over 55% in size
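Cell growth measured by CellTiter-Glo luminescence after a minimum 48 h, 37 C compound exposure with 20 nM CPT in Tdp1-knockout DT40 cells stably expressing hTDP1, seeded 400/well; qHTS titration format.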
IL-1B inflam inh = inhibitors of inflammasome signaling (IL-1 beta secretion) | activity change, % at 57.5 µM | THP-1 LPS/ATP IL-1B secretion, AlphaLISA, 16 h; hits give low values | actives 4.7% (n = 360,000); in the data active means activity change below about -50%; inconclusive means mostly about -30% to -49%
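Secreted IL-1B measured by AlphaLISA bead assay after 16 h compound exposure of THP-1 cells; compounds (final up to 57.5 uM) added 1 h before LPS (250 ng/mL) and ATP (1.25 mM) stimulation; lower signal means less secretion.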
HT1080 IDH1KD tx = HT-1080 IDH1 knockdown cell toxicity (counter line). HT-1080 IDH1 knockdown viability, ATP luminescence, 48 h. Potency, µM (titrated, usually from 46.1 µM), inactives show at the top dose activity, negative = toxicity, most hits filed as cytotoxic. actives 2% (n = 360,000);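 further: potency means the concentration at half of the fitted maximal effect; 0% = DMSO wells and -100% = cell-free medium wells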
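In this qHTS, HT-1080 cells depleted of IDH1 are exposed for 48 h at 37 °C to compound titrations. Toxicity is scored from CellTiter-Glo luminescence, with DMSO as full viability and medium alone as none.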
HT1080NT lethal = kills 2HG-producing HT-1080-NT fibrosarcoma cells; HT-1080-NT fibrosarcoma viability, CellTiter-Glo ATP luminescence, 48 h; Potency, µM (doses to about 46.1 µM), inactives show at the top dose activity, negative = less viability, usual class: cytotoxic; actives 1.6% (n = 360,000);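 further: NT is the 2HG producing partner of a matched IDH1 knockdown line; potency means the concentration at half of the fitted maximal effect; 0% = DMSO-treated cells and -100% = media-only wells without cells; nearly all actives have a fitted effect of over 55% in size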
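Read-out is CellTiter-Glo luminescence after 10 minutes at room temperature, following 48 hours' compound treatment of HT-1080-NT cells (750 cells/well, RPMI, 5% FBS, 37 degrees C).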
Active calls of the source: *; ? = inconclusive; · = no result shown; [ ] = remark or other dose. Unless noted, the call rests on the fitted dose curve; in most records, active means well fitted curve in the direction sought with a large enough effect; inconclusive means small, poorly fitted or top-dose-only effect, or another doubt; inactive means no such curve, though single readings can be large; an effect the other way counts as inactive or inconclusive. Unless noted, on the % scale 0 is the no-effect control and ±100 the full control effect.

SMILES	TDP1 cell noCPT	TDP1 cell CPT	IL-1B inflam inh	HT1080 IDH1KD tx	HT1080NT lethal
CC(=O)c1c(C)[nH]c(C(=O)COC(=O)c2c(-c3ccccc3)noc2C)c1C	?	?	-6	-1%	0%
CC(C)NC(=O)c1ccc(-c2ccc(F)c(F)c2)c2ccoc12	23µM*	26µM*	-24	-2%	11%
CC(CN1CCCCC1)NC(=O)c1cccs1 (stereo unspecified)	-5%	0%	0	-1%	-1%
CCN(CC)CCC12CC(C)OC1=Nc1ccccc1NC2=O (stereo unspecified)	-4%	-11%	37	3%	24%
O=C(NCc1ccccc1Cl)NCc1noc2ccccc12	9.2µM*	?	·	·	·
Clc1ccc(CCNc2ncnc3c2nnn3Cc2ccccc2)cc1	?	-22%	-21	?	-5%
OC[C@@H](O)[C@H](O)[C@H](O)[C@@H](O)CO	-1%	-13%	·	·	·
COc1cc2c(cc1NC(=O)c1cccc(Br)c1)CCCC2	16µM*	?	0	-6%	1%
CC(=O)c1ccc(S(=O)(=O)N2CCN(c3ccnc4cc(Cl)ccc34)CC2)cc1	7.3µM*	8.2µM*	?	-15%	-15%
COc1ccc(C(=O)COc2ccc3c(C)cc(=O)oc3c2)cc1	?	-20%	-15	9%	4%
COc1cccc(C(=O)/C=C/c2ccc(OCC#N)c(OC)c2)c1	13µM*	21µM*	-102*	?	?
CCc1ccccc1NC(=O)CN(C)S(=O)(=O)c1cccc2nsnc12	1%	?	·	·	·
COc1cc(CNC(C)(C)C)cc(Br)c1OCc1cccs1	15µM*	?	?	?	?
C[C@H](CO)N1C[C@H](C)[C@@H](CN(C)S(=O)(=O)c2cccs2)Oc2c(NC(=O)CCC(F)(F)F)cccc2C1=O	-8%	-26%	15	-2%	2%
O=C(CNCCC1=CCCCC1)Nc1ccc(N2CCCCCC2)cc1	21µM*	21µM*	-87*	?	?
COC(=O)c1ccc2c(=O)n(CCCCCC(=O)NCc3ccccc3)c(=O)[nH]c2c1	-18%	-18%	36	2%	4%
C#CCOCCOCCOCCNc1nc(N2CCN(C(=O)[C@H](CCC(=O)O)n3cc(C(N)[C@H](C)CC)nn3)CC2)nc(N2CCN(C(=O)[C@H](CCC(=O)O)n3cc(C(N)[C@H](C)CC)nn3)CC2)n1 (stereo partly specified)	?	9%	3	-2%	2%
CCOC(=O)c1c(NC(=O)c2cc(Cl)ccc2Cl)sc2c1CCCC2	-7%	-8%	·	·	·
COc1cccc(-c2nc(CS(=O)(=O)CC(=O)Nc3c(C)cccc3C)c(C)o2)c1	?	?	-6	-9%	-14%
Cc1cccc(C)c1NC(=O)c1sc(N)nc1-c1ccccc1	-22%	-19%	-10	1%	3%
COCCCn1c(=O)c2sccc2n2c(CCCC(=O)NCc3ccccc3OC)nnc12	16%	-7%	0	7%	3%
COc1ccc(-c2nn3c(=O)cc(CN4CCN(C(=O)c5ccc(C(C)(C)C)cc5)CC4)nc3s2)cc1	2.9µM*	3.3µM*	·	·	·
O=C1/C(=C\c2ccc(Cl)cc2)CCC1CNc1ccc(Cl)cc1 (stereo unspecified)	2.6µM*	2.3µM*	-57*	?	-4%
O=C(COC(=O)c1ccc(S(=O)(=O)NCc2ccco2)cc1)c1ccccc1	-19%	10%	18	9%	10%
CSCCC(NS(=O)(=O)c1ccccc1)C(=O)OCc1cc(=O)oc2cc(O)ccc12 (stereo unspecified)	?	?	4	-8%	-3%
SMILES	TDP1 cell noCPT	TDP1 cell CPT	IL-1B inflam inh	HT1080 IDH1KD tx	HT1080NT lethal
CCOC(=O)c1sc(N2C(=O)C(O)=C(C(=O)c3ccco3)C2c2ccc([N+](=O)[O-])cc2)nc1C (stereo unspecified)	-4%	16%	134	-4%	-8%
COc1ccc(CCC(=O)NCCNC(=O)CCc2ccc(OC)cc2)cc1	-2%	8%	-6	-4%	-11%
CC(C)CCn1c(=O)c2sccc2n2c(CCCC(=O)Nc3ccc(C(C)C)cc3)nnc12	15µM*	?	·	·	·
CC1(C(=O)Nc2cccc(Oc3ccccc3)c2)CCN1Cc1cccc2c1OCO2 (stereo unspecified)	?	?	-11	?	?
CCNC(=O)C1(C)CCN1CCC(=O)c1ccc(C)cc1 (stereo unspecified)	16µM*	21µM*	0	15%	14%
O=C(Nc1ccc2c(c1)OCCO2)C1CCN(C(=O)c2ccc(F)cc2)CC1	?	?	4	3%	-10%
Cc1ccc(NC(=S)Nc2cccc3cnccc23)cc1	16µM*	?	10	-1%	5%
Cc1ccc(C2=NC3(CCCC3)N=C2SCC(=O)Nc2ccc3c(c2)OCCO3)cc1	-7%	?	-94*	-2%	1%
COc1ccccc1/C=C/c1onc(C)c1S(=O)(=O)N1CCC(C(=O)N2CCC(C)CC2)CC1	16µM*	21µM*	·	·	·
COc1ccc(C(=O)/C=C/Nc2ccc([N+](=O)[O-])cc2C)c(OC)c1	?	-24%	-3	11%	15%
COc1cc(C2C(C#N)=C(N)Oc3cc(C)oc(=O)c32)cc2c1OCO2 (stereo unspecified)	-17%	-17%	0	-21%	-15%
CCCCCCc1ccc(N2C[C@H](CCCCC)[C@@H](CC(=O)NCc3ccccc3)C2=O)cc1	18µM*	14µM*	-13	4%	16%
CC(C)(C)c1cc(C(F)(F)F)nc(SCCCNC(=O)c2ccco2)n1	21µM*	23µM*	-17	4%[9.24 µM]	-2%
COC[C@H]1CCCN1c1ccc2c(c1)O[C@H](COCc1ccccc1)CN([C@@H](C)c1ccccc1)S2(=O)=O	16µM*	?	23	1%	10%
CCN(CC)S(=O)(=O)c1cc(NC(=O)c2cc(-c3ccccn3)nc3ccccc23)ccc1C	15µM*	23µM*	-20	-1%	?
CCOc1ccc(/C=C/c2nc(C#N)c(N3CCC(C)CC3)o2)cc1	13µM*	10µM*	·	·	·
O=C(NC1CCCCC1)c1ccc2c(c1)sc1nc(-c3ccc(F)cc3)cn12	15µM*	13µM*	·	·	·
